PubChem BioAssay (NCI)
The panel holds about 83,000 compounds, 20% with a hit somewhere; the sample as a whole holds those more often.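 Treatment: one concentration, 48 hours, 96-well format. Scoring: percent growth, with anything below 10 considered active.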 The source made the active and inactive calls.

Key:
Test in all cases: NCI-60 one-dose screen, 48 h (100 = growth as untreated, 0 = no growth, -100 = all killed)
Conditions in all cases: 10 µM unless noted
NCI-H23 lung = test system: NCI-H23 lung
NCI-H226 lung = test system: NCI-H226 lung
NCI-H322M lung = test system: NCI-H322M lung
HOP-62 NSCLC = test system: HOP-62 NSCLC
NCI-H460 lung = test system: NCI-H460 lung
HOP-92 NSCLC = test system: HOP-92 NSCLC
NCI-H522 lung = test system: NCI-H522 lung
A549/ATCC NSCLC = test system: A549/ATCC NSCLC
786-0 renal = test system: 786-0 renal
COLO 205 colon = test system: COLO 205 colon
DU-145 prostate = test system: DU-145 prostate
K-562 leukemia = test system: K-562 leukemia
MALME-3M melanoma = test system: MALME-3M melanoma
MDA-MB-231 breast = test system: MDA-MB-231 breast
RXF 393 renal = test system: RXF 393 renal
SF-268 CNS = test system: SF-268 CNS
SF-295 CNS = test system: SF-295 CNS
SF-539 CNS = test system: SF-539 CNS
UACC-257 melanoma = test system: UACC-257 melanoma
M14 melanoma = test system: M14 melanoma

Compound | growth (NCI-H23 lung) | growth (NCI-H226 lung) | growth (NCI-H322M lung) | growth (HOP-62 NSCLC) | growth (NCI-H460 lung) | growth (HOP-92 NSCLC) | growth (NCI-H522 lung) | growth (A549/ATCC NSCLC) | growth (786-0 renal) | growth (COLO 205 colon) | growth (DU-145 prostate) | growth (K-562 leukemia) | growth (MALME-3M melanoma) | growth (MDA-MB-231 breast) | growth (RXF 393 renal) | growth (SF-268 CNS) | growth (SF-295 CNS) | growth (SF-539 CNS) | growth (UACC-257 melanoma) | growth (M14 melanoma)
CN(C)CCNC(=O)c1cc2c3cc(Cl)ccc3[nH]c2c2ncccc12 | 32.5% (inactive) | 25% (inactive) | 31.4% (inactive) | 24.4% (inactive) | -0.295% (active) | 2.92% (active) | 21.2% (inactive) | 9.53% (active) | 11.4% (inactive) | -17.9% (active) | 7.58% (active) | -25.1% (active) | -29.9% (active) | 30.3% (inactive) | 15.5% (inactive) | 13.5% (inactive) | 22.1% (inactive) | 5.06% (active) | 18.4% (inactive) | -81% (active)
O=[N+]([O-])c1ccc(O)cc1Br | 95.1% (inactive) | 93.2% (inactive) | 105% (inactive) | 92.4% (inactive) | 104% (inactive) | 44.8% (inactive) | 90.7% (inactive) | 103% (inactive) | 99.8% (inactive) | 108% (inactive) | 103% (inactive) | 93% (inactive) | 102% (inactive) | 95.4% (inactive) | 107% (inactive) | 99.6% (inactive) | 89.4% (inactive) | 91.6% (inactive) | 108% (inactive) | 96.2% (inactive)
O=S(=O)(NCCNc1nccc(-c2c(-c3ccc(F)c(O)c3)nc3occn23)n1)c1ccc(Cl)cc1 | 80.3% (inactive) | 102% (inactive) | 97.1% (inactive) | 101% (inactive) | 76.7% (inactive) | 70.4% (inactive) | 76.6% (inactive) | 77.9% (inactive) | 109% (inactive) | 67.7% (inactive) | 90.9% (inactive) | 73.8% (inactive) | 2.05% (active) | 60% (inactive) | 57.5% (inactive) | 80.5% (inactive) | 97.4% (inactive) | 102% (inactive) | 41.6% (inactive) | 26.6% (inactive)
Oc1ccc(Cl)cc1/C=N\NC(=S)N/N=C/c1cc(Cl)ccc1O | 50% (inactive) | 32.5% (inactive) | 34.4% (inactive) | 51.2% (inactive) | 14.7% (inactive) | 40.1% (inactive) | -7.22% (active) | 37.4% (inactive) | 21.4% (inactive) | 41.5% (inactive) | 58.3% (inactive) | 22.1% (inactive) | 23.4% (inactive) | 37.2% (inactive) | 42.6% (inactive) | 40.6% (inactive) | 11% (inactive) | 20% (inactive) | 21.8% (inactive) | 27.1% (inactive)
N#Cc1nc(-c2ccc(Cl)cc2)oc1S(=O)(=O)N1CCN(c2ccc(F)cc2)CC1 | 88.6% (inactive) | 94.9% (inactive) | 94% (inactive) | 96.4% (inactive) | 104% (inactive) | 99.3% (inactive) | 65.9% (inactive) | 98.6% (inactive) | 99.5% (inactive) | 102% (inactive) | 97.3% (inactive) | 24.6% (inactive) | 92.6% (inactive) | 103% (inactive) | 109% (inactive) | 97.6% (inactive) | 101% (inactive) | 98.3% (inactive) | 94.5% (inactive) | 95% (inactive)
CCOC(=O)C(=O)C(C(=O)OCC)c1ccccc1 (stereo not given) | 107% (inactive) | 107% (inactive) | 110% (inactive) | 107% (inactive) | 110% (inactive) | 107% (inactive) | 101% (inactive) | 122% (inactive) | 93.3% (inactive) | 118% (inactive) | 120% (inactive) | 86.7% (inactive) | 93.2% (inactive) | 94.1% (inactive) | 113% (inactive) | 103% (inactive) | 139% (inactive) | 118% (inactive) | 123% (inactive) | 100% (inactive)
CCCCCOC(=O)c1c(C)[nH]c(/C=C2\N=C(c3ccc[nH]3)C=C2OC)c1C | -59.1% (active) | -74.8% (active) | -17.8% (active) | -17.8% (active) | 4.97% (active) | -20.5% (active) | -56.7% (active) | -1.61% (active) | -16.9% (active) | -88.2% (active) | 27.4% (inactive) | -6.07% (active) | -61.3% (active) | -48.5% (active) | -47.3% (active) | 14.9% (inactive) | -37.2% (active) | -41.6% (active) | -20.1% (active) | -70.4% (active)
COc1ccc(C(=O)N2c3ccccc3Sc3ccccc32)c(OC)c1 | 38% (inactive) | 31.3% (inactive) | 62.2% (inactive) | 48.4% (inactive) | 9.97% (active) | 31.3% (inactive) | -9.67% (active) | 30.6% (inactive) | 28.6% (inactive) | -11.4% (active) | 9.99% (active) | 10.5% (inactive) | 66.9% (inactive) | 38.4% (inactive) | -0.69% (active) | 36.6% (inactive) | 11.6% (inactive) | -18.8% (active) | 77% (inactive) | -9.55% (active)
COc1ccc(/C=C(\C#N)n2nnc3ccc(Cl)cc32)cc1 | 71% (inactive) | 105% (inactive) | 80.8% (inactive) | 111% (inactive) | 83.9% (inactive) | 74.2% (inactive) | 17.8% (inactive) | 58.9% (inactive) | 39.8% (inactive) | 83.1% (inactive) | 64.5% (inactive) | 21.2% (inactive) | 79.5% (inactive) | 76.1% (inactive) | 48.7% (inactive) | 76.1% (inactive) | 85.7% (inactive) | 53.2% (inactive) | 76.3% (inactive) | 58.1% (inactive)
C=C1C(=O)O[C@H]2[C@H]1CC/C(COC(=O)NCc1ccc(Cn3c(=O)sn(CCCCC)c3=O)cc1)=C\CC[C@@]1(C)O[C@@H]21 | 78.6% (inactive) | 75.4% (inactive) | 93.4% (inactive) | 81.2% (inactive) | 92.6% (inactive) | -15.6% (active) | -68.6% (active) | 89.3% (inactive) | 32.1% (inactive) | -20.8% (active) | 9.23% (active) | 1.16% (active) | -14.5% (active) | 31.1% (inactive) | 11.6% (inactive) | 78.6% (inactive) | 102% (inactive) | 46.5% (inactive) | 47.1% (inactive) | 2.8% (active)
CCCNC(=O)Nc1ccc2cc3ccc(NC(=O)NCCC)cc3nc2c1 | 86.4% (inactive) | 90.7% (inactive) | 100% (inactive) | 81.8% (inactive) | 104% (inactive) | 79.2% (inactive) | 79% (inactive) | 95.9% (inactive) | 82.3% (inactive) | 99.3% (inactive) | 118% (inactive) | 60.8% (inactive) | 79.1% (inactive) | 98.8% (inactive) | 77.7% (inactive) | 84.3% (inactive) | 115% (inactive) | 66.5% (inactive) | 87.5% (inactive) | 89.1% (inactive)
C#Cc1c2c(c(OC)c3c1OCO3)[C@H]([C@H]1OC(=O)c3c1ccc(OC)c3OC)N(C)CC2 | 86% (inactive) | 98% (inactive) | 94% (inactive) | 71.8% (inactive) | 96% (inactive) | 91.2% (inactive) | 60.3% (inactive) | 65.5% (inactive) | 95.4% (inactive) | 79.7% (inactive) | 95.1% (inactive) | 31.2% (inactive) | 69.9% (inactive) | 87.5% (inactive) | 92.3% (inactive) | 90.4% (inactive) | 77.7% (inactive) | 96.3% (inactive) | 82.8% (inactive) | 71.4% (inactive)
COc1ccc(-c2nc3c(ncc4ccc(=O)[nH]c43)s2)cc1 | 78.8% (inactive) | 76.1% (inactive) | 77.7% (inactive) | 90.2% (inactive) | 40.8% (inactive) | 87.7% (inactive) | 85.3% (inactive) | 56.1% (inactive) | 88.3% (inactive) | 83.6% (inactive) | 67.7% (inactive) | 93.3% (inactive) | 93.9% (inactive) | 81.5% (inactive) | 88.5% (inactive) | 76.6% (inactive) | 88.1% (inactive) | 84% (inactive) | 118% (inactive) | 74.7% (inactive)
CC1CCN(CCOc2ccc(CNc3ccc4nc(CCC5CCCCC5)[nH]c4c3)cc2)CC1 | 71.7% (inactive) | 30.9% (inactive) | 58.5% (inactive) | 61.5% (inactive) | 27.1% (inactive) | 16% (inactive) | 44.8% (inactive) | 55.3% (inactive) | -55.6% (active) | -84.7% (active) | 50.9% (inactive) | -0.866% (active) | -85.8% (active) | 0.0918% (active) | 2.71% (active) | 57.4% (inactive) | -45.9% (active) | -67.9% (active) | -72.3% (active) | -63.1% (active)
COc1cc2oc(-c3cccc(NC(=O)c4ccccc4)c3)cc(=O)c2c(OC)c1OC | 72.9% (inactive) | 81.4% (inactive) | 83.8% (inactive) | 78.4% (inactive) | 78.7% (inactive) | 47.6% (inactive) | 49.3% (inactive) | 68.9% (inactive) | 78.1% (inactive) | 84.4% (inactive) | 85.5% (inactive) | 43.1% (inactive) | 86.8% (inactive) | 74.7% (inactive) | 74.4% (inactive) | 72.3% (inactive) | 77.8% (inactive) | 67.8% (inactive) | 99.7% (inactive) | 75.3% (inactive)
O=C1Nc2ccccc2/C1=C/c1cccn1CCCCn1c2ccccc2c(=O)c2ccccc21 | 77.4% (inactive) | 75.2% (inactive) | 101% (inactive) | 77.4% (inactive) | 93.7% (inactive) | 59.5% (inactive) | 68.4% (inactive) | 86.3% (inactive) | 97% (inactive) | 69.8% (inactive) | 94.2% (inactive) | 59.5% (inactive) | 91.9% (inactive) | 64.7% (inactive) | 88.1% (inactive) | 83.1% (inactive) | 101% (inactive) | 93% (inactive) | 105% (inactive) | 85.1% (inactive)
